Assay results as given in the supplement of paper PMC10849652.
Of roughly 7,900 targets only a part is listed; those with a hit were picked by preference. About 0.6% of all pairs of compound and target were hits.

Experiments:
Experiment in all cases: log2 fold change, soluble protein after heating vs DMSO (PISA); higher = thermal stabilisation; K562 cells, 10 uM, 30 min; active = over 0.2 and 3.5 SD of the protein, either way, in both replicates (recomputed)
[1] = compound: NC(=O)Nc1cc(-c2cccc(F)c2)sc1C(=O)N[C@H]1CCCNC1
Procedure, shortened: (§1)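 Quantification of soluble protein used TMTpro 16plex LC-MS/MS, with channel sums equalised. Samples were the supernatant after 21,000xg for 90 min of pooled aliquots from K562 cells (2×10^6 cells/mL) treated with 10 μM compound for 30 min, heated for 3 min over 48°C-58°C, and extracted in PBS with 0.5% NP-40 at 4°C. Values, from duplicates, describe thermal stability against control samples on a log2 fold-change scale.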

[2] = compound: NC(=O)c1cnc(N[C@@H]2CCCC[C@@H]2N)nc1Nc1cccc(-n2nccn2)c1
Procedure, shortened: as §1

[3] = compound: NC1(c2ccc(-c3nc4ccn5c(=O)[nH]nc5c4cc3-c3ccccc3)cc2)CCC1
Procedure, shortened: as §1

[4] = compound: NCC(=O)Nc1ccc(-n2nc(C(F)(F)F)cc2-c2ccc3c(ccc4ccccc43)c2)cc1
Procedure, shortened: as §1

entinostat = compound: Nc1ccccc1NC(=O)c1ccc(CNC(=O)OCc2cccnc2)cc1 [entinostat]
Procedure, shortened: as §1

vorinostat = compound: O=C(CCCCCCC(=O)Nc1ccccc1)NO [vorinostat]
Procedure, shortened: as §1

citarinostat = compound: O=C(CCCCCCNC(=O)c1cnc(N(c2ccccc2)c2ccccc2Cl)nc1)NO [citarinostat]
Procedure, shortened: as §1

silmitasertib = compound: O=C(O)c1ccc2c(c1)nc(Nc1cccc(Cl)c1)c1ccncc12 [silmitasertib]
Procedure, shortened: as §1

[5] = compound: O=C1NC(=O)C(c2cnc3ccccn23)=C1c1cn2c3c(cc(F)cc13)CN(C(=O)N1CCCCC1)CC2
Procedure, shortened: as §1

[6] = compound: c1cc(OCCN2CCCCC2)cc(-c2n[nH]c3ccc(-c4nnc[nH]4)cc23)c1
Procedure, shortened: as §1

entospletinib = compound: c1cn2cc(-c3ccc4cn[nH]c4c3)nc(Nc3ccc(N4CCOCC4)cc3)c2n1 [entospletinib]
Procedure, shortened: as §1

Measured: log2 fold change

SSR3 isoform 2 (UniProt Q9UNL2)
UniProt Q9UNL2, sequence (Q9UNL2 whole entry, looked up): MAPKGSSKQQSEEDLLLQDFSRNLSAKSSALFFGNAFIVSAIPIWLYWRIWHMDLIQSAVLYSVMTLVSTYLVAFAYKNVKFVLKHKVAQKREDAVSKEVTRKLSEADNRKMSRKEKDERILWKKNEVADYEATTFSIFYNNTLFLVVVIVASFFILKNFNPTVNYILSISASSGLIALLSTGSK
inactive: [1] -0.056 | [2] 0.18 | [3] -0.056 | entinostat -0.04 | vorinostat 0 | citarinostat 0.068 | silmitasertib 0 | [5] -0.028 | [6] -0.114 | entospletinib -0.012
active: [4] 0.369

TIMM21 (UniProt Q9BVV7)
inactive: [1] -0.041 | [2] -0.055 | [3] -0.087 | [4] -0.047 | entinostat -0.015 | vorinostat 0.04 | citarinostat 0.052 | silmitasertib 0.024 | [5] -0.016 | [6] -0.016 | entospletinib 0.017

SLC6A6 (UniProt P31641)
inactive: [1] -0.099 | [2] 0.03 | [3] 0.024 | [4] -0.19 | entinostat -0.031 | vorinostat -0.059 | citarinostat 0.065 | silmitasertib 0.039 | [5] 0.086 | entospletinib -0.067
active: [6] 0.269

TIMM10B (UniProt Q9Y5J6)
inactive: [1] 0.021 | [2] 0.257 | [3] -0.111 | [4] -0.007 | entinostat 0.016 | vorinostat -0.202 | citarinostat 0.074 | silmitasertib 0.034 | [5] -0.04 | [6] 0.022 | entospletinib 0.045

SLC9A6 isoform 2 (UniProt Q92581)
inactive: [1] -0.021 | [2] 0.016 | [3] -0.091 | [4] -0.02 | entinostat -0.017 | vorinostat -0.078 | citarinostat 0.025 | silmitasertib 0.027 | [5] -0.021 | [6] -0.073 | entospletinib -0.004

SP1 (UniProt P08047)
inactive: [1] -0.017 | [2] 0.011 | [3] 0.1 | [4] -0.001 | entinostat -0.005 | vorinostat 0.052 | citarinostat -0.057 | silmitasertib -0.007 | [5] 0.088 | [6] -0.088 | entospletinib 0.068

SNRNP40 (UniProt Q96DI7)
inactive: [1] 0.017 | [2] -0.017 | [3] 0.065 | [4] -0.011 | entinostat -0.067 | vorinostat -0.018 | citarinostat -0.008 | silmitasertib 0.058 | [5] 0.04 | [6] -0.121 | entospletinib -0.025

SUPT5H (UniProt O00267)
inactive: [1] -0.031 | [2] -0.049 | [3] -0.129 | [4] -0.095 | entinostat 0.029 | vorinostat 0.043 | citarinostat 0.074 | silmitasertib 0.038 | [5] -0.115 | [6] -0.028 | entospletinib 0.031

SREK1 isoform 2 (UniProt Q8WXA9)
inactive: [1] 0.194 | [2] -0.068 | [3] 0.03 | [4] -0.208 | entinostat 0.012 | vorinostat 0.05 | citarinostat 0.129 | silmitasertib -0.148 | [5] 0.059 | [6] -0.213 | entospletinib -0.026

TCOF1 isoform 4 (UniProt Q13428)
UniProt Q13428, sequence (Q13428 whole entry, looked up): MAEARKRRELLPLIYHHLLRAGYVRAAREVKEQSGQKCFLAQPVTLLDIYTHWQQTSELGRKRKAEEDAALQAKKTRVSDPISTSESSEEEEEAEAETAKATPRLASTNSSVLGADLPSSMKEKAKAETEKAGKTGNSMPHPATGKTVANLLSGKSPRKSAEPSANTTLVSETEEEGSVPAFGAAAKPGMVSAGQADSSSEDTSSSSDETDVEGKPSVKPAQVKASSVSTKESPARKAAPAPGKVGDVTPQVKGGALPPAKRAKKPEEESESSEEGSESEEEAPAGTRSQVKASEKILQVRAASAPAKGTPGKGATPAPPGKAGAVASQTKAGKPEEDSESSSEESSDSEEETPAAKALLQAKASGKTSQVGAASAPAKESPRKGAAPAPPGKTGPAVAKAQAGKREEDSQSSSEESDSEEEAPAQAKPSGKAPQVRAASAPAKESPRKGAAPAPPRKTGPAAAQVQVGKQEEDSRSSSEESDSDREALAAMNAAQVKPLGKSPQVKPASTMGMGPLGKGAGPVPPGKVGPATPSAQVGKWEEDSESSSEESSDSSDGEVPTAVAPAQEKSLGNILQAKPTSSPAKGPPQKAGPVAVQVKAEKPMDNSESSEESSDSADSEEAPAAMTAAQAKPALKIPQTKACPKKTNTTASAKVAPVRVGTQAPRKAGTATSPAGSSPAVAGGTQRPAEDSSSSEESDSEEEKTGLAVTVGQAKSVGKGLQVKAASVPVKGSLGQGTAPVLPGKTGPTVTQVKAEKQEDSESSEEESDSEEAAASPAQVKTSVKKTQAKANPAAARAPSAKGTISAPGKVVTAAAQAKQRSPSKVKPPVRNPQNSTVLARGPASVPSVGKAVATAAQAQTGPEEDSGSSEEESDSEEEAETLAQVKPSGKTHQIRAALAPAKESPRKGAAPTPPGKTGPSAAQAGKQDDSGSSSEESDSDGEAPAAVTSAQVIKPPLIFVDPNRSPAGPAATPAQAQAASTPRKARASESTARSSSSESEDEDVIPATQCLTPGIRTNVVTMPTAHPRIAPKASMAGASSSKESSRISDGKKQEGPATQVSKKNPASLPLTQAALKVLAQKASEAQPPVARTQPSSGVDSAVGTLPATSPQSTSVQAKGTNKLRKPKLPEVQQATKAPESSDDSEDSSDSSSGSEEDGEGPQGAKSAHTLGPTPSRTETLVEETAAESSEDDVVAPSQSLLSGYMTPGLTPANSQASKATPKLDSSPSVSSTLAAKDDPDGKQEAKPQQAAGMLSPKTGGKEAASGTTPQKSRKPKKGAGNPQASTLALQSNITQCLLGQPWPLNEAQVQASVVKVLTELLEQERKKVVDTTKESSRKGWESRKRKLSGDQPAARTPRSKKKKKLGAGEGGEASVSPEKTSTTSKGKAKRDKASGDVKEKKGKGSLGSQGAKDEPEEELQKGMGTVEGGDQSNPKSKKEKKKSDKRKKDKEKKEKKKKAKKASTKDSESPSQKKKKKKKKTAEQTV
inactive: [1] 0.131 | [2] -0.065 | [3] -0.014 | [4] -0.013 | entinostat -0.015 | vorinostat -0.026 | citarinostat -0.002 | silmitasertib 0.002 | [5] 0.045 | [6] -0.112 | entospletinib 0.001

SRSF10 (UniProt O75494)
inactive: [1] 0.059 | [2] -0.096 | [3] 0.444 | [4] 0.063 | entinostat -0.047 | vorinostat 0.048 | citarinostat -0.153 | silmitasertib 0.103 | [5] 0.304 | [6] -0.152 | entospletinib 0.235

SMAD9 (UniProt O15198)
inactive: [1] -0.114 | [2] 0.001 | [3] -0.069 | [4] 0.05 | entinostat -0.076 | vorinostat 0.006 | citarinostat -0.017 | silmitasertib -0.055 | [5] -0.111 | [6] -0.029 | entospletinib -0.026

STK26 (UniProt Q9P289)
UniProt Q9P289, sequence (Q9P289 whole entry, looked up): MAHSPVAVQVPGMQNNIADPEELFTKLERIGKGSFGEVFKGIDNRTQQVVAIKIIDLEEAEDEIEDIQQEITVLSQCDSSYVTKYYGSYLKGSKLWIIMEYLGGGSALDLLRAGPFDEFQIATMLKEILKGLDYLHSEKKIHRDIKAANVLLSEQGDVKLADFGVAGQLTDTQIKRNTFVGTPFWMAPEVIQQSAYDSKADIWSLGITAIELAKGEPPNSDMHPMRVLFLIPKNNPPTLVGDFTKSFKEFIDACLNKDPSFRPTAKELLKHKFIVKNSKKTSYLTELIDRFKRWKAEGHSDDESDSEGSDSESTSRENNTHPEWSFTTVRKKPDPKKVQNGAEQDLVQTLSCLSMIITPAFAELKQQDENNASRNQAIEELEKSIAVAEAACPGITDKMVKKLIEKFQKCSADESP
inactive: [1] 0.07 | [2] -0.005 | [3] -0.111 | [4] -0.057 | entinostat -0.063 | vorinostat 0.034 | citarinostat 0.092 | silmitasertib 0.069 | [5] -0.017 | [6] -0.007 | entospletinib -0.022

TBK1 (UniProt Q9UHD2)
inactive: [1] 0.196 | [2] 0 | [3] -0.086 | [4] -0.118 | entinostat 0.055 | vorinostat -0.025 | citarinostat 0.064 | silmitasertib 0.057 | [5] -0.014 | [6] -0.029 | entospletinib 0.108

SRSF4 (UniProt Q08170)
inactive: [1] -0.059 | [2] 0.036 | [3] 0.196 | [4] 0.03 | entinostat -0.002 | vorinostat -0.02 | citarinostat -0.028 | silmitasertib -0.005 | [5] 0.206 | [6] -0.228 | entospletinib 0.134

SQSTM1 (UniProt Q13501)
inactive: [1] -0.036 | [2] -0.12 | [3] -0.068 | [4] -0.079 | entinostat 0.051 | vorinostat 0.007 | citarinostat 0.081 | silmitasertib 0.056 | [5] 0.019 | [6] -0.094 | entospletinib 0.02

TBC1D15 isoform 3 (UniProt Q8TC07)
UniProt Q8TC07, sequence (Q8TC07 whole entry, looked up): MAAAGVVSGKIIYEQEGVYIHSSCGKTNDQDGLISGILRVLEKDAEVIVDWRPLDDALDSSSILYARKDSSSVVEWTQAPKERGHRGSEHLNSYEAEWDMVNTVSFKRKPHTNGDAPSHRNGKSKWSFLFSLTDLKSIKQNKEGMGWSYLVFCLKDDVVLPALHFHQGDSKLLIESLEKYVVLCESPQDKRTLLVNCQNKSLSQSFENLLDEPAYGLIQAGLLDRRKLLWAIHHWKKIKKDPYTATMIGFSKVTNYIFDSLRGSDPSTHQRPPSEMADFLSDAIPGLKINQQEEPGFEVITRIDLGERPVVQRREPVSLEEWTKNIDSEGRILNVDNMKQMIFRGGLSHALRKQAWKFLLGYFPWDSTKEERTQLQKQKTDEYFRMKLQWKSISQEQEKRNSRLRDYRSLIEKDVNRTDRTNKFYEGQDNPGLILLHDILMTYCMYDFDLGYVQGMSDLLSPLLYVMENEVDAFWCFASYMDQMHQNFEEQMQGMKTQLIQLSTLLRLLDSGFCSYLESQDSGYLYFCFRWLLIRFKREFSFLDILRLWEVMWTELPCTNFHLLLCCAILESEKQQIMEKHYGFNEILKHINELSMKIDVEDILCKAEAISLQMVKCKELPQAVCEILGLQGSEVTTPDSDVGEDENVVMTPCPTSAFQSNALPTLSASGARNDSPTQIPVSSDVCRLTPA
inactive: [1] -0.013 | [2] -0.086 | [3] -0.202 | [4] -0.033 | entinostat 0.118 | vorinostat 0.101 | citarinostat 0.036 | silmitasertib 0.071 | [5] -0.008 | [6] -0.059 | entospletinib 0.007

TK1 (UniProt P04183)
UniProt P04183, sequence (P04183 whole entry, looked up): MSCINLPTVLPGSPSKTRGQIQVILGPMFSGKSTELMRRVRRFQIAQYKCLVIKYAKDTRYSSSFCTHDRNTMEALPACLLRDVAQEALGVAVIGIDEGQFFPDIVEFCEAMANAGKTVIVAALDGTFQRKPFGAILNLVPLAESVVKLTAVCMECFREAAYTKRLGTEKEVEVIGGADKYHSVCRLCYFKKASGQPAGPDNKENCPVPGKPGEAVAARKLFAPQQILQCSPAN
inactive: [1] 0.021 | [2] 0.018 | [3] 0.02 | [4] 0.031 | entinostat -0.068 | vorinostat -0.007 | citarinostat 0.016 | silmitasertib 0.013 | [5] -0.025 | [6] -0.027 | entospletinib -0.012

STAT6 (UniProt P42226)
inactive: [1] -0.07 | [2] -0.065 | [3] -0.041 | [4] -0.268 | entinostat 0.044 | vorinostat 0.108 | citarinostat 0.061 | silmitasertib 0.041 | [5] -0.047 | [6] 0.03 | entospletinib -0.052

SPG11 (UniProt Q96JI7)
inactive: [1] -0.395 | [2] -0.138 | [3] 0.145 | [4] -0.293 | entinostat -0.25 | vorinostat -0.638 | citarinostat -0.233 | silmitasertib 0.01 | [5] 0.041 | [6] -0.219 | entospletinib 0.185

SNX11 (UniProt Q9Y5W9)
active: [3] -0.378
inactive: [1] -0.052 | [2] -0.277 | [4] -0.052 | entinostat 0.097 | vorinostat 0 | citarinostat 0.233 | silmitasertib 0.025 | [5] -0.023 | [6] -0.072 | entospletinib 0.135

TGFBR1 isoform 2 (UniProt P36897)
UniProt P36897, sequence (P36897 whole entry, looked up): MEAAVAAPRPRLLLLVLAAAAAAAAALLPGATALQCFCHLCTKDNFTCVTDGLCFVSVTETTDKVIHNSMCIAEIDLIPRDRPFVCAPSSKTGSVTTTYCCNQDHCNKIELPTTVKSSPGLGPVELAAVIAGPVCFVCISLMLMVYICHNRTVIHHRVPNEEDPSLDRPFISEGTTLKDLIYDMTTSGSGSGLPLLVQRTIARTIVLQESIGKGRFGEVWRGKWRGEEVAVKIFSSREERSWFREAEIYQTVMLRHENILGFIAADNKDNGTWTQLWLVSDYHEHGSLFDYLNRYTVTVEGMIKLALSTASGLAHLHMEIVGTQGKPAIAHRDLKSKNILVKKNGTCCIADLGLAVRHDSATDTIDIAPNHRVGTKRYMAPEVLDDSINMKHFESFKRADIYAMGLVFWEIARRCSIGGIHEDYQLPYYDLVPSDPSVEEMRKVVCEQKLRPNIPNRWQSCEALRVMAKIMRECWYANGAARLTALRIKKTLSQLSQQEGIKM
inactive: [1] 0.029 | [2] 0.072 | [3] -0.041 | [4] 0.002 | entinostat 0.093 | vorinostat -0.083 | citarinostat 0.017 | silmitasertib 0.073 | [5] -0.052 | [6] -0.054 | entospletinib -0.018

ST6GAL1 (UniProt P15907)
inactive: [1] -0.101 | [2] 0.089 | [3] -0.079 | [4] -0.004 | entinostat -0.106 | vorinostat -0.045 | citarinostat 0.025 | silmitasertib 0.024 | [5] 0.017 | [6] -0.064 | entospletinib 0.098

SNRPD3 (UniProt P62318)
UniProt P62318, sequence (P62318 whole entry, looked up): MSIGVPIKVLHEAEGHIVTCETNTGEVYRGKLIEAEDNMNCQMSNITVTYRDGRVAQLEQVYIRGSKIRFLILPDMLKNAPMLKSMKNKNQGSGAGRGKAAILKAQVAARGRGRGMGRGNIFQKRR
active: [5] 0.271
inactive: [1] 0.034 | [2] -0.01 | [3] 0.025 | [4] 0.013 | entinostat -0.059 | vorinostat -0.067 | citarinostat -0.019 | silmitasertib 0.092 | [6] -0.055 | entospletinib 0.01

SPTBN4 (UniProt Q9H254)
inactive: [1] 0 | [2] -0.09 | [3] -0.095 | [4] 0.033 | entinostat 0.014 | vorinostat 0.026 | citarinostat 0.05 | silmitasertib 0.062 | [5] 0.129 | [6] -0.013 | entospletinib 0

SPAG9 (UniProt O60271)
UniProt O60271, sequence (O60271 whole entry, looked up): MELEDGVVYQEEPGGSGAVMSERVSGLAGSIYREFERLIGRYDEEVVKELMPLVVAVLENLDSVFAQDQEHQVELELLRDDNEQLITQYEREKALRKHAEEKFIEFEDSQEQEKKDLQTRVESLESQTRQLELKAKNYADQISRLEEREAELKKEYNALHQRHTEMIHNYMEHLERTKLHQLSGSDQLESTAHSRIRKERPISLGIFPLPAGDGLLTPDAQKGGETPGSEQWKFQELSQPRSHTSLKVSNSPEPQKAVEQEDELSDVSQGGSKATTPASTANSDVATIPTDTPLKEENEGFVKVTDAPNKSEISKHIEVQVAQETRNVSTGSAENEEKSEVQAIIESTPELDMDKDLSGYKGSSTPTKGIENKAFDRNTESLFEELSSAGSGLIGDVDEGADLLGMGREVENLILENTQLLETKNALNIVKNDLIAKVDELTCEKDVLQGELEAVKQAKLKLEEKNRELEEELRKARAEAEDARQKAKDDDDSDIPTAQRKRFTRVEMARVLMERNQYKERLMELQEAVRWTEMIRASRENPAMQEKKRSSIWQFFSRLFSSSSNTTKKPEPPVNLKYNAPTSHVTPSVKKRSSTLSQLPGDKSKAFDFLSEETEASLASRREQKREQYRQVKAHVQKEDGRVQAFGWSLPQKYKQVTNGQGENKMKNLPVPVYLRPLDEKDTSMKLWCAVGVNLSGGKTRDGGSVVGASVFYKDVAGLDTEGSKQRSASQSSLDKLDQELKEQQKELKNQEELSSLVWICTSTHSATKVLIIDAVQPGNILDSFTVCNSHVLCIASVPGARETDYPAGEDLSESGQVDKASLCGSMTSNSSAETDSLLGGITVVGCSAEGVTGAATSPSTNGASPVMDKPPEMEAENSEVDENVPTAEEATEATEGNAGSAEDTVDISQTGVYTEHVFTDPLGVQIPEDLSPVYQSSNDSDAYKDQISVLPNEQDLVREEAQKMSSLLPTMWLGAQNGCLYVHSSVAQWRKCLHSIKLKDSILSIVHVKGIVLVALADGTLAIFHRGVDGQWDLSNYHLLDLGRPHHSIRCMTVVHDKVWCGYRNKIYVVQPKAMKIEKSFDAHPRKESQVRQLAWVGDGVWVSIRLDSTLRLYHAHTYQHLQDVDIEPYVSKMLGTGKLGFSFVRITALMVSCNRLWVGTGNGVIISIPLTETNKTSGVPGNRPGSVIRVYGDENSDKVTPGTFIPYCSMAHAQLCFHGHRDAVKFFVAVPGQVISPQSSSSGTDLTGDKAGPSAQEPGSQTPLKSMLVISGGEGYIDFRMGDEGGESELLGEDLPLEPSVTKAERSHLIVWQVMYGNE
inactive: [1] -0.042 | [2] -0.13 | [3] -0.123 | [4] -0.055 | entinostat 0.034 | vorinostat 0.023 | citarinostat 0.01 | silmitasertib 0.038 | [5] -0.014 | [6] -0.024 | entospletinib 0.024

SLC4A2 (UniProt P04920)
inactive: [1] -0.048 | [2] -0.055 | [4] -0.123 | entinostat 0.028 | vorinostat 0.023 | citarinostat -0.072 | silmitasertib 0.019 | [5] 0.016 | [6] -0.084 | entospletinib 0.028
active: [3] -0.204

TJP2 isoform 7 (UniProt Q9UDY2)
inactive: [1] -0.129 | [2] -0.007 | [3] -0.171 | [4] -0.051 | entinostat 0.014 | vorinostat 0.161 | citarinostat 0.039 | silmitasertib -0.061 | [5] 0.025 | [6] -0.167 | entospletinib 0.037
